Measured values reported in PubChem BioAssay (NCATS).
Records with an inconclusive call do not appear. A call without a number means that no potency is given here. Activity calls are given as the source filed them. Unless noted, the call rests on the fitted dose curve; in most records, active means well fitted curve in the direction sought with a large enough effect; inconclusive means small, poorly fitted or top-dose-only effect, or another doubt; inactive means no such curve, though single readings can be large; an effect the other way counts as inactive or inconclusive.

Assays:
[1] = qHTS to identify inhibitors of the type 1 interferon - major histocompatibility complex class I in skeletal muscle: primary screen against the NCATS Pharmaceutical Collection (AID 1347407); settings: human skeletal muscle cells, IFN-b-induced MHC-I HiBiT luminescence, 24 h; series mostly up to 45.9 µM;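 further: luminescence of HiBiT knocked into endogenous HLA-B as interferon-induced MHC class I level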
Outline: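 HLA-B HiBiT myoblasts, dexamethasone-free growth medium + 4 ng/ml IFN-b; compounds pinned 1 h after seeding, […] from 46 uM; 24 h, 37 C, 5% CO2; lytic HiBiT detection, 10 min RT, luminescence.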

[2] = Primary qHTS for inhibitors of La Crosse Virus (LACV) - induced cell death in SH-SY5Y cells (AID 1508616); settings: SH-SY5Y LACV cytopathicity rescue, ATP luminescence, 6 d; series mostly up to 4.29 µM;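 further: top concentration of the series differs between compounds; higher means more rescue of cells from virus-induced death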
Outline: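 Readout was luminescence from ATPLite 1step added after a 6-day LACV infection (0.01 MOI) of SH-SY5Y cells that had received pin-transferred compound 24 hr after seeding.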

[3] = biological target: Calcium and integrin-binding protein 1 (Homo sapiens) (UniProt Q99828); test: Primary qHTS for Identification of Calcium Integrin Binding Protein 1 (CIB1) Competitor (AID 1508620); settings: CIB1-GST / FITC-alphaIIb peptide fluorescence polarization; series mostly up to 114 µM;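 further: GST tagged CIB1 binding a fluorescein labelled alphaIIb integrin peptide tracer; top concentration of the series differs between compounds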
Chain of Calcium and integrin-binding protein 1 (Homo sapiens) (Q99828 whole entry, looked up): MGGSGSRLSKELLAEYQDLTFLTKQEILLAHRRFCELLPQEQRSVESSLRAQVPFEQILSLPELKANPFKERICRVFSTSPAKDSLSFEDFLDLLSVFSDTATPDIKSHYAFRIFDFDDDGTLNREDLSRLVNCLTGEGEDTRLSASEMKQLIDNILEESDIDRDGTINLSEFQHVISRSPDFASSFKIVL
Outline: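 Fluorescence polarization competition: CIB1-GST (1 uM final) preincubated with compound 15 min at room temperature, then FITC-labeled alphaIIb peptide (100 nM final) added for another 15 min. Polarization read at Ex 480/Em 540.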

[4] = Primary qHTS for small molecule stabilizers of the endoplasmic reticulum resident proteome: Secreted ER Calcium Modulated Protein (SERCaMP) assay (AID 1508630); settings: SH-SY5Y GLuc-SERCaMP (Gaussia luciferase released on ER calcium loss) secretion, thapsigargin, luminescence; series mostly up to 38.4 µM
Outline: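 GLuc-SERCaMP-expressing SH-SY5Y cells, pretreated 16 h with compound, are challenged with thapsigargin to empty ER calcium stores; after 4 h, coelenterazine is added directly to the medium and luminescence is imaged.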

[5] = A High-Content qHTS Against Drug Library for the Identification of Small Molecules that Inhibit DYT1 Early Onset Primary Dystonia-Associated Cell Pathology (AID 1645839; calls by dose curve); settings: HEK293 Flp-In EGFP-delE TorsinA, punctate imaging, 48 h; series mostly up to 46.1 µM
Outline: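 Readout: %pathology, the punctate EGFP-TorsinA distribution from imaging, as the primary channel and cell count as the toxicity counterscreen. HEK293 Flp-In cells expressing delE TorsinA were induced with tetracycline and treated with compound for 48 h.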

[6] = biological target: Cytochrome P450 2D6 (Homo sapiens) (UniProt P10635); test: Cytochrome P450 family 2 subfamily D member 6 (CYP2D6) small molecule antagonists: luciferase biochemical (cell-free) qHTS assay (AID 1645840; active means well fitted curve in the direction sought with a large enough effect in the repeat runs; an effect the other way counts as inactive or inconclusive; further: nearly all actives have a fitted effect of over 55% in size; further: potency means the concentration at half of the fitted maximal effect); settings: P450-Glo CYP2D6 enzyme, luciferin luminescence, 1 h; series mostly up to 57.4 µM
Chain of Cytochrome P450 2D6 (Homo sapiens) (P10635 whole entry, looked up): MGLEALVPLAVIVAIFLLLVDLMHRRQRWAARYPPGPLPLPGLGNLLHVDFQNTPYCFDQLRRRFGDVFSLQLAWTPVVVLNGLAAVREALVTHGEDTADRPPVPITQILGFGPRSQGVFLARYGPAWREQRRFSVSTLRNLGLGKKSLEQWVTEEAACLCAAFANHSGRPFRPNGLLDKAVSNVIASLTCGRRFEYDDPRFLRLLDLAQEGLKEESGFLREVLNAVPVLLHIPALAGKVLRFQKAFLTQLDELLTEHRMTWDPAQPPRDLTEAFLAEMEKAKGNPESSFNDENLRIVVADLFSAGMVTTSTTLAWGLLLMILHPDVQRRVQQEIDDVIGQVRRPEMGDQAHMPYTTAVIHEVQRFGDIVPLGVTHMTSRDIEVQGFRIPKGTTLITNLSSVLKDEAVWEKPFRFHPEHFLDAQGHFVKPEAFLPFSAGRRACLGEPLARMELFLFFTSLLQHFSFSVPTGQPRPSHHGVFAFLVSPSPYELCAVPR
Outline: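 P450-Glo luminescent screen: recombinant CYP2D6 enzyme–proluciferin substrate mix preincubated with compound 10 min at room temperature, then NADPH regeneration added for 1 h at room temperature. Detection reagent added for 20 min; luciferin light read as relative luminescence units.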

[7] = biological target: Cytochrome P450 2C9 (Homo sapiens) (UniProt P11712); test: Cytochrome P450 family 2 subfamily C member 9 (CYP2C9) small molecule antagonists: luciferase biochemical (cell-free) qHTS assay (AID 1645842; active means well fitted curve in the direction sought with a large enough effect in the repeat runs; an effect the other way counts as inactive or inconclusive; further: nearly all actives have a fitted effect of over 55% in size; further: potency means the concentration at half of the fitted maximal effect); settings: P450-Glo CYP2C9 enzyme assay, luciferin luminescence; series mostly up to 57.4 µM
Chain of Cytochrome P450 2C9 (Homo sapiens) (P11712 whole entry, looked up): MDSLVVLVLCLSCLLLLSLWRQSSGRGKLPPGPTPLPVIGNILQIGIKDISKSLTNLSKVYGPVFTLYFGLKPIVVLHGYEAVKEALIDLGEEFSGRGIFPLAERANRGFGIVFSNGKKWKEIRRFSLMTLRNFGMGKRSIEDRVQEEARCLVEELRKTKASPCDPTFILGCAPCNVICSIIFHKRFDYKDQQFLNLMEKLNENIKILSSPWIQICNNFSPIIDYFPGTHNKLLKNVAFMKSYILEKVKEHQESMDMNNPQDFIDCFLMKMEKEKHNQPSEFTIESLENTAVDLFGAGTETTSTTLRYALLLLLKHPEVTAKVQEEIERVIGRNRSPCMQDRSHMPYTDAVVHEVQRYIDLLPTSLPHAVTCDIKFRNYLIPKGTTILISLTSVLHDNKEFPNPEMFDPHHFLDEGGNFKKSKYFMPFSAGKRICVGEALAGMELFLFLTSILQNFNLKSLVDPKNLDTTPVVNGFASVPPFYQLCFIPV
Outline: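 Luminescence, after 20 min with luciferin detection reagent, reflected CYP2C9 turnover during a 1 h NADPH-driven reaction at 37C. Enzyme-substrate mix contained 0.4% bovine serum albumin and was preincubated with compound 10 min at room temperature.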

[8] = Primary qHTS for inhibitors of nuclear receptor binding SET domain protein 2 (NSD2) in an isogenic RCH-ACV NSD2 p.E1099K mutant (9B) (AID 1645876); settings: RCH-ACV NSD2 E1099K (9B) viability, CellTiter-Glo, 72 h; series mostly up to 44.9 µM; further: nearly all actives have a fitted effect of over 70% in size
[9] = Primary qHTS for inhibitors of nuclear receptor binding SET domain protein 2 (NSD2) in an RCH-ACV wild type WT cells (2C) (AID 1645877); settings: RCH-ACV (leukaemia line) NSD2 WT (2C) viability, CellTiter-Glo, 72 h; series mostly up to 44.9 µM; further: nearly all actives have a fitted effect of over 70% in size
[10] = biological target: Protein phosphatase 1D (Homo sapiens) (UniProt O15297); test: RapidFire Mass Spectrometry qHTS Assay for Modulators of WT P53-Induced Phosphatase 1 (WIP1) (AID 1347424); settings: WIP1 dephosphorylation of phosphopeptide, RapidFire MS; series mostly up to 63 µM;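 further: amount of dephosphorylated VEPPL-S-QETFS peptide product formed by WIP1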
Chain of Protein phosphatase 1D (Homo sapiens) (O15297 whole entry, looked up): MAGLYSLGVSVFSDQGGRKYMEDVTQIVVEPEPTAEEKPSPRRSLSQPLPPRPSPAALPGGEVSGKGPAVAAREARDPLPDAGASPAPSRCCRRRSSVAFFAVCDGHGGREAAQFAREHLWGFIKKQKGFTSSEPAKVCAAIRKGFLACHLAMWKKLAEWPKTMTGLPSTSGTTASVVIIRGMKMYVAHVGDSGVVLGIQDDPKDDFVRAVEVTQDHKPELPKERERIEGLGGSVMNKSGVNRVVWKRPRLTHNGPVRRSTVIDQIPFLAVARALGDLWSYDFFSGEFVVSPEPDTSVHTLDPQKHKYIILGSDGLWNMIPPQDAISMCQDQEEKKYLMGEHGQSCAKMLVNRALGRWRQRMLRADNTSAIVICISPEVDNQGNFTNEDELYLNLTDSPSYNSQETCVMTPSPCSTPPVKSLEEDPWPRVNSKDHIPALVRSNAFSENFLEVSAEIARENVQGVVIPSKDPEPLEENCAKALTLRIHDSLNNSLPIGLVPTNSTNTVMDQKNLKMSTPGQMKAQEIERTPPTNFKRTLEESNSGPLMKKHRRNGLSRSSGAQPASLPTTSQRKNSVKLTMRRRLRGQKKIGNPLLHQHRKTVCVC
Outline: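 WIP1 (10 nM final) was preincubated 1 h at room temperature with compounds in Tris-HCl pH 7.5, 30 mM MgCl2, TCEP, EGTA, BSA; 2 uM VEPPL-pS-QETFS phosphopeptide was added for 5 min, quenched with formic acid, and dephosphorylated product quantified by RapidFire MS.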

[11] = biological target: Protein phosphatase 1D (Homo sapiens) (UniProt O15297); test: Rhodamine-PBP qHTS Assay for Modulators of WT P53-Induced Phosphatase 1 (WIP1) (AID 1347425); settings: recombinant WIP1, Rhodamine-PBP phosphate fluorescence, real-time; series mostly up to 57.5 µM
Outline: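 The read-out is the change in Rhodamine-PBP fluorescence (f1 - f0, ex 525/em 598 nm) as Pi is released, read each minute for 11 min. Final reaction: 5 nM WIP1, 10 uM phosphopeptide VEPPL-pS-QETFS, 10 uM Rh-PBP, 50 mM Tris-HCl pH 7.5, 30 mM MgCl2. Compound was preincubated with enzyme for 1 hour at room temperature.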

| SMILES | outcome [1] | outcome [2] | outcome [3] | outcome [4] | Potency [5] | Potency [6] | Potency [7] | Potency [8] | Potency [9] | outcome [10] | outcome [11] |
| --- | --- | --- | --- | --- | --- | --- | --- | --- | --- | --- | --- |
| O=C1c2ccccc2C(=O)C1c1ccc(Br)cc1 | inactive | inactive | inactive | inactive | inactive | inactive | 2.19 µM (active) | inactive | inactive | – | – |
| CC(C)CCOC(=O)c1ccc(N(C)C)cc1 | inactive | – | inactive | – | inactive | inactive | 6.92 µM (active) | inactive | inactive | inactive | inactive |
| Cn1c(=O)c2c(ncn2CCO)n(C)c1=O | inactive | inactive | inactive | inactive | inactive | inactive | inactive | inactive | – | – | inactive |
| O=c1[nH]c(=O)c2ccccc2o1 | inactive | – | inactive | inactive | inactive | inactive | inactive | inactive | inactive | inactive | inactive |
| COC(=O)c1ccccc1C(=O)c1ccc(OCCN2CCCCC2)cc1 | inactive | – | inactive | inactive | inactive | 11 µM (active) | – | inactive | inactive | inactive | inactive |
| Cc1cc(NC(=O)C2=C(O)c3ccccc3S(=O)(=O)N2C)no1 | – | inactive | inactive | inactive | inactive | inactive | inactive | inactive | inactive | inactive | inactive |
